Laboratory results reported in the supplement of paper PMC12350171.
Structures can show the parent of a compound that is named as a salt. Unmarked numbers belong to inactive results.

Legend:
Conditions in all cases: 20 µM
[1] = test system: Salmonella enterica typhimurium; assay: growth AUC normalised to DMSO control (fraction of control); higher = less growth inhibition, active = hit call of the paper
Method in brief: (§1)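 Pathogens were passaged twice under anaerobic conditions, then inoculated into pre-reduced mGAM plates at a starting OD578 of 0.01, with compound at 20 μM and 1% DMSO, and sealed with breathable membranes. For Haemophilus parainfluenzae, the medium was supplemented with hemin and NAD. OD578 was read every hour for 24 h in three biological replicates. Growth-curve AUC was calculated by the trapezoidal rule up to the exponential-to-stationary transition and normalised to DMSO controls on the same plate.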

Shigella flexneri = assay: as above
Method in brief: as §1

Vibrio cholerae = assay: as above
Method in brief: as §1

[2] = test system: Yersinia pseudotuberculosis; assay: as above
Method in brief: as §1

P. vulgatus RND KO = assay: growth AUC normalised to DMSO control (median) (fraction of control); higher = less growth inhibition, active = hit call of the paper
Method in brief: (§2)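 Area under the growth curve, calculated by the trapezoidal rule up to entry into stationary phase, was normalised to vehicle wells on the same plate. Strains had been passaged twice overnight without oxygen and then grown in mGAM in 96-well plates from OD578 0.01, each with an approved-drug library compound at 20 μM in 1% DMSO. OD578 was read hourly over 24 h in an anaerobic incubator, and the median of three biological replicates is given.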

P. vulgatus WT = assay: as above
Method in brief: as §2

[3] = test system: S. enterica typhimurium WT; assay: as above
Method in brief: as §2

[4] = test system: S. enterica typhimurium tolC KO; assay: as above
Method in brief: as §2
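Throughout, for growth AUC normalised to DMSO control (median): active when median AUC fell below 0.1.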

Compound | growth AUC normalised to DMSO control [1] | growth AUC normalised to DMSO control (Shigella flexneri) | growth AUC normalised to DMSO control (Vibrio cholerae) | growth AUC normalised to DMSO control [2] | growth AUC normalised to DMSO control (P. vulgatus RND KO) | growth AUC normalised to DMSO control (P. vulgatus WT) | growth AUC normalised to DMSO control [3] | growth AUC normalised to DMSO control [4]
C[C@H]1O[C@@H](O[C@H]2[C@@H](O)C[C@H](O[C@H]3[C@@H](O)C[C@H](O[C@H]4CC[C@@]5(C)[C@H](CC[C@@H]6[C@@H]5C[C@@H](O)[C@]5(C)[C@@H](C7=CC(=O)OC7)CC[C@]65O)C4)O[C@@H]3C)O[C@@H]2C)C[C@H](O)[C@@H]1O [Digoxin] | 0.978 | 0.945 | 0.973 | 0.993 | 0.985 | 1.01 | 0.987 | 0.995
Cc1onc(-c2c(Cl)cccc2Cl)c1C(=O)N[C@@H]1C(=O)N2[C@@H]1SC(C)(C)[C@@H]2C(=O)O [Dicloxacillin sodium salt hydrate] | 0.997 | 1.01 | 1 | 1.01 | 0.081 (active) | 0.0487 (active) | 1.01 | 0.00514 (active)
CC(=O)CC(c1ccccc1)c1c(O)c2ccccc2oc1=O (stereo unspecified) [Warfarin] | 0.999 | 0.996 | 0.945 | 0.999 | 1 | 1.03 | 0.999 | 0.988
CC(C)NCC(O)COc1ccc(COCCOC(C)C)cc1 (stereo unspecified) [Bisoprolol hemifumarate] | 1.03 | 1.03 | 1.05 | 1.02 | 1.02 | 1.08 | 1.01 | 1.01
CCCCCN(CCCCC)C(=O)C(CCC(=O)O)NC(=O)c1ccc(Cl)c(Cl)c1 (stereo unspecified) [Lorglumide sodium salt] | 1 | 0.965 | 0.986 | 1.01 | 0.947 | 0.959 | 1 | 0.991
S=c1[nH]cnc2nc[nH]c12 [Mercaptopurine] | 0.997 | 1.01 | 1 | 0.987 | 1.01 | 1 | 1 | 0.998
COCCCC/C(=N\OCCN)c1ccc(C(F)(F)F)cc1 [Fluvoxamine maleate] | 0.992 | 0.974 | 0.943 | 0.993 | 0.968 | 0.963 | 0.991 | 0.957
O=c1[nH]c(=O)n([C@H]2C[C@H](O)[C@@H](CO)O2)cc1I [Idoxuridine] | 0.909 (active) | 0.861 (active) | 0.992 | 0.984 | 1.01 | 1.05 | 0.936 | 0.933
CC(C)NCC(O)COc1cccc2[nH]ccc12 (stereo unspecified) [Pindolol] | 1.01 | 1.04 | 1.03 | 0.978 | 1.05 | 1.08 | 1 | 1.01
Cn1c(=O)c2c(ncn2CC(=O)O)n(C)c1=O [Acefylline] | 0.979 | 0.987 | 0.98 | 0.987 | 0.987 | 0.996 | 0.996 | 1.01
NC(=O)N/N=C/c1ccc([N+](=O)[O-])o1 [Nitrofural] | 0.713 (active) | 0.154 (active) | 0.01 (active) | 0.875 (active) | 0.0943 (active) | 0.254 | 0.902 | 0.818
O=C(O)c1cc(=O)c2c(OCC(O)COc3cccc4oc(C(=O)O)cc(=O)c34)cccc2o1 [Cromolyn disodium salt] | 0.98 | 0.995 | 1 | 1 | 1.03 | 1.03 | 1.02 | 0.996
CCCCNc1ccc(C(=O)OCCOCCOCCOCCOCCOCCOCCOCCOCCOC)cc1 [Benzonatate] | 1.01 | 0.993 | 0.996 | 0.989 | 1.01 | 0.954 | 1 | 1
CO[C@H]1/C=C/O[C@@]2(C)Oc3c(C)c(O)c4c(O)c(c(/C=N/N5CCN(C)CC5)c(O)c4c3C2=O)NC(=O)/C(C)=C\C=C\[C@H](C)[C@H](O)[C@@H](C)[C@@H](O)[C@@H](C)[C@H](OC(C)=O)[C@@H]1C [Rifampicin] | 0.23 (active) | 0.118 (active) | 1.01 | 0.0362 (active) | 0.0135 (active) | 0.0147 (active) | 0.523 | 0.254
N[C@@H](Cc1cc(I)c(Oc2ccc(O)c(I)c2)c(I)c1)C(=O)O [Liothyronine] | 0.985 | 0.951 | 0.981 | 0.976 | 0.987 | 0.984 | 1.01 | 1
O=c1n(CCCN2CCN(c3cccc(Cl)c3)CC2)nc2ccccn12 [Trazodone hydrochloride] | 0.992 | 0.991 | 0.957 | 0.984 | 0.993 | 1.01 | 1 | 0.964
O=c1[nH]c(=O)n([C@H]2C[C@H](O)[C@@H](CO)O2)cc1F [Floxuridine] | 0.713 (active) | 0.729 (active) | 0.695 (active) | 0.44 (active) | 0.0504 (active) | 0.0573 (active) | 0.815 | 0.791
CN(C)CCCN1c2ccccc2Sc2ccccc21 [Promazine hydrochloride] | 0.936 | 0.945 | 0.86 (active) | 0.965 | 0.821 | 0.776 | 0.991 | 0.971
C[N+]1(C)CCC(OC(=O)C(O)(c2ccccc2)C2CCCC2)C1 (stereo unspecified) [Glycopyrrolate bromide] | 1.02 | 1 | 1.01 | 1.01 | 1 | 0.984 | 1 | 0.993
CC(=O)OCC(CCn1cnc2cnc(N)nc21)COC(C)=O [Famciclovir] | 1.02 | 1.01 | 1.04 | 1.01 | 1.03 | 1.03 | 1 | 0.976
Cc1ccccc1OCC(O)CO (stereo unspecified) [Mephenesin] | 0.999 | 1 | 0.999 | 0.994 | 1.01 | 1.01 | 1 | 1
O=C(O)c1ccccc1C(=O)Nc1ccc(S(=O)(=O)Nc2nccs2)cc1 [Phthalylsulfathiazole] | 1.01 | 1.01 | 1.03 | 0.997 | 1.03 | 1.03 | 0.993 | 0.998
CC(COc1ccccc1)NC(C)C(O)c1ccc(O)cc1 (stereo unspecified) [Isoxsuprine hydrochloride] | 0.979 | 0.989 | 1 | 0.989 | 1.02 | 1.01 | 0.998 | 1
N=C(N)NC(=N)NCCc1ccccc1 [Phenformin hydrochloride] | 1.01 | 0.995 | 1.01 | 0.987 | 1.01 | 1.04 | 0.994 | 0.986
CCCCCCCCCCCCCCCC[N+](C)(C)CCN(Cc1ccc(OC)cc1)c1ncccn1 [Thonzonium bromide] | 0.999 | 0.979 | 0.944 | 1.01 | 0.878 | 0.883 | 1 | 1
CC(=O)Oc1cccc2c1C(=O)c1c(OC(C)=O)cc(C(=O)O)cc1C2=O [Diacerein] | 1 | 0.997 | 0.784 (active) | 1.01 | 0.0327 (active) | 0.324 | 0.995 | 0.38
CC(C)NC[C@@H](O)COc1ccc(CC(N)=O)cc1 [(R,+) Atenolol] | 1.01 | 1.06 | 1.07 | 1.02 | 1.04 | 1.01 | 1.02 | 0.986
